Experimental data taken from PubChem BioAssay (EPA / NIEHS).
Where “and” joins values, the source holds several entries; their conditions need not be identical. Equal values may be shown once. Inconclusive results are not listed. The source holds several records for some structures; these can differ, active in one and inactive in another. Calls of active or inactive are those of the source. How the source made its calls, unless noted: active means hit-call score of the fitted dose curve at least 0.9, where 1 is the maximum; inconclusive means response in the unintended direction; inactive means score below 0.9.

Key:
[1] = biological target: human Norepinephrine Transporter (NET), SLC6A2 (gene 6530) (UniProt P23975); experiment: NVS_TR_hNET: NovaScreen (NVS) Transporter Assay for human Norepinephrine Transporter (NET) (AID 2283377);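 further: cell-free membrane protein extracted from CHO cells expressing human NET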;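 on AC50: displacement of radioligand from human NET seen as loss of scintillation signal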
Summary of the method: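 CHO cell extracts expressing the transporter; tritiated or iodinated tracer displaced competitively; filtration plus scintillation readout at 1 h. Single-point duplicates at 25 uM, concentration series for follow-up; activity = signal drop relative to DMSO.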

[2] = biological target: mouse Estrogen Receptor alpha (Era), Esr1 (gene 13982) (UniProt P19785); experiment: NVS_NR_mERa: NovaScreen (NVS) Nuclear Receptor Binding Assay for mouse Estrogen Receptor alpha (Era) (AID 2283378);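 further: hit means loss of bound radioligand signal relative to DMSO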
Summary of the method: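 Measurements come from scintillation counting after filtration, taken 18 hours after chemicals were added to a cell-free mouse Era preparation with radioligand. Screening was duplicate at 25 uM, with concurrent positive and negative controls and confirmatory concentration series for actives.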

[3] = biological target: Estrogen receptor beta (Homo sapiens) (UniProt Q92731); experiment: OT_ER_ERbERb_1440: Odyssey Thera (OT) 24-hour HEK293T Protein-Complementation Assay for Estrogen Receptor-beta/-beta Homodimer (AID 2283380);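 further: scored as signal increase over DMSO baseline for both agonists and antagonists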
Summary of the method: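 HEK293T cells stably expressing ER beta LBD (aa 310-547) homodimer fragment-complementation reporter, dosed 24 h. Cells formaldehyde-fixed, Draq5-stained; gain in nuclear (agonist) or nuclear plus cytoplasmic (antagonist) fluorescence versus DMSO read by laser scanning cytometry.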

[4] = biological target: Estrogen receptor (Homo sapiens) (UniProt P03372); experiment: OT_ERa_GFPERaERE_0480: Odyssey Thera (OT) 8-hour HeLa Transcription Induction Assay for Estrogen Receptor (AID 2283381; active means hit-call score of the fitted dose curve at least 0.9, where 1 is the maximum; inactive means score below 0.9)
Summary of the method: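 An 8 h HeLa transcription-induction format with a GFP reporter under ERE control, read by fluorescence microscopy; single endpoint fitted positively with DMSO as baseline.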

[5] = biological target: Estrogen receptor (Homo sapiens) (UniProt P03372); experiment: OT_ERa_GFPERaERE_0120: Odyssey Thera (OT) 2-hour HeLa Transcription Induction Assay for Estrogen Receptor (AID 2283382)
Summary of the method: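 Two-hour compound treatment of HeLa cells preceded microscopy imaging of an inducible fluorescent reporter. Image-based quantification gave one endpoint, analysed for signal increase relative to DMSO controls.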

[6] = biological target: Retinoic acid receptor RXR-alpha (Homo sapiens) (UniProt P19793); experiment: OT_NURR1_NURR1RXRa_0480: Odyssey Thera (OT) 8-hour HEK293T Protein Complementation Assay for Nurr1/retinoid X receptor (RXR) (AID 2283385)
Summary of the method: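 Gain in fluorescent complementation signal over DMSO, measured 8 hours after chemical dosing of human kidney HEK293T cells, indicated enhanced Nurr1–RXRα association.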

[7] = biological target: Retinoic acid receptor RXR-alpha (Homo sapiens) (UniProt P19793); experiment: OT_NURR1_NURR1RXRa_1440: Odyssey Thera (OT) 24-hour HEK293T Protein Complementation Assay for Nurr1/retinoid X receptor (RXR) (AID 2283386)
Summary of the method: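 Cell-based binding reporter: HEK293T cells, 24 h exposure, fluorescence-detected fragment complementation, DMSO as baseline.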

[8] = biological target: Bile acid receptor (Homo sapiens) (UniProt Q96RI1); experiment: OT_FXR_FXRSRC1_0480: Odyssey Thera (OT) 8-hour HEK293T Protein-Complementation Assay for Farnesoid X receptor/SRC-1 Co-activator (AID 2283383)
Summary of the method: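 Readings were taken 8 h after dosing HEK293T cells in a split-reporter complementation format pairing FXR with SRC-1. Increased fluorescence relative to DMSO-treated wells defined activity.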

[9] = biological target: Peroxisome proliferator-activated receptor gamma (Homo sapiens) (UniProt P37231); experiment: OT_PPARg_PPARgSRC1_0480: Odyssey Thera (OT) 8-hour Protein-Complementation Assay for Peroxisome Proliferator-activated Receptor Gamma / SRC-1 Co-activator (AID 2283387);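 further: nuclear to cytoplasmic split Venus YFP fluorescence ratio reporting PPARg SRC-1 interaction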
Summary of the method: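 HEK293T transiently transfected with PPARg and SRC-1 fused to Venus YFP fragments, compounds 8 h at 37C. Fixed, Draq5-stained cells imaged; nuclear/cytoplasmic 488 nm fluorescence ratio over at least 350 cells per image; gain fitted versus DMSO.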

[10] = biological target: Peroxisome proliferator-activated receptor gamma (Homo sapiens) (UniProt P37231); experiment: OT_PPARg_PPARgSRC1_1440: Odyssey Thera (OT) 24-hour Protein-Complementation Assay for Peroxisome Proliferator-activated Receptor Gamma/ SRC-1 Co-activator (AID 2283388)
Summary of the method: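 Cells carrying the PPARg/SRC-1 fragment-complementation reporter receive compound for 24 hours, are fixed and counterstained with Draq5, then imaged. Increased nuclear relative to cytoplasmic YFP fluorescence above DMSO baseline indicates binding activity.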

[11] = biological target: Bile acid receptor (Homo sapiens) (UniProt Q96RI1); experiment: OT_FXR_FXRSRC1_1440: Odyssey Thera (OT) 24-hour HEK293T Protein-Complementation Assay for Farnesoid X receptor/SRC-1 Co-activator (AID 2283384)
Summary of the method: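 Single endpoint, analysed for increased fluorescence against DMSO controls. HEK293T cells carrying FXR and SRC-1 linked to complementary reporter halves were exposed to chemicals for 24 h before reading.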

[12] = CEETOX_H295R_11DCORT: CeeTox H295R High-throughput Steroidogenesis Assay for 11-Deoxycortisol (11DCORT) (AID 2283432; active means hit-call score of the fitted dose curve at least 0.9, where 1 is the maximum; inactive means score below 0.9); conditions: actives raise or lower the signal
Summary of the method: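 H295R cells prestimulated 48 h with 10 uM forskolin, then exposed 48 h to chemical in 0.1% DMSO. 11-Deoxycortisol in medium quantified by HPLC-MS/MS after MTBE extraction; bidirectional fit versus DMSO. MTT viability read in same wells.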

[13] = CEETOX_H295R_OHPREG: CeeTox H295R High-throughput Steroidogenesis Assay for OH-Pregnenolone (OHPREG) (AID 2283434; active means hit-call score of the fitted dose curve at least 0.9, where 1 is the maximum; inactive means score below 0.9); conditions: actives raise or lower the signal
Summary of the method: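 H295R, 10 uM forskolin pre-stim 48 h; test chemical 48 h, 0.1% DMSO final. MTBE extraction, reverse-phase C18 HPLC-ESI+ MS/MS of medium. Gain/loss vs DMSO; viability by MTT in same wells.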

[14] = CEETOX_H295R_OHPROG: CeeTox H295R High-throughput Steroidogenesis Assay for OH-Progesterone (OHPROG) (AID 2283435; active means hit-call score of the fitted dose curve at least 0.9, where 1 is the maximum; inactive means score below 0.9;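 on AC50: human adrenal H295R cells primed 48 h with 10 µM forskolin; 17alpha-hydroxyprogesterone secreted into medium measured by HPLC-MS/MS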); conditions: actives raise or lower the signal
Summary of the method: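 Human adrenocortical H295R cells, passage 10 or lower, were treated with chemical for 48 h after forskolin priming, and hormone output in the medium was quantified by LC-MS/MS.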

[15] = CEETOX_H295R_CORTIC: CeeTox H295R High-throughput Steroidogenesis Assay for Corticosterone (CORTIC) (AID 2283437; active means hit-call score of the fitted dose curve at least 0.9, where 1 is the maximum; inactive means score below 0.9;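 further: corticosterone secreted into medium quantified by mass spectrometry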); conditions: actives raise or lower the signal
Summary of the method: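 48 h forskolin (10 uM) prestim, then 48 h chemical exposure, final DMSO 0.1%. Readout: corticosterone in medium by LC-MS/MS after MTBE extraction. Gain/loss fit vs DMSO; MTT viability in same wells.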

[16] = CEETOX_H295R_CORTISOL: CeeTox H295R High-throughput Steroidogenesis Assay for Cortisol (AID 2283438; active means hit-call score of the fitted dose curve at least 0.9, where 1 is the maximum; inactive means score below 0.9;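 further: cortisol secreted into medium quantified by LC-MS/MS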); conditions: actives raise or lower the signal
Summary of the method: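 Steroidogenesis in H295R, per modified OECD 456: 48 h forskolin (10 uM), then 48 h exposure, 0.1% DMSO. Cortisol by extraction and tandem MS; viability by MTT (570/650 nm); cytotoxic chemicals diluted and re-tested.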

[17] = biological target: human Dopamine Transporter (DAT), SLC6A3 (gene 6531) (UniProt Q01959); experiment: NVS_TR_hDAT: NovaScreen (NVS) Transporter Assay for human Dopamine Transporter (DAT) (AID 2283374);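 further: activity means loss of bound radioligand signal relative to DMSO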
Summary of the method: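 hDAT membranes + tritiated/iodinated radioligand, competitive displacement; 1 h; filter scintillation readout. Single conc 25 uM (duplicate), then conc-response for actives. DMSO = negative control.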

[18] = biological target: Agonist Androgen Response Element (ARE), AR (gene 367) (UniProt P10275); experiment: OT_AR_ARELUC_AG_1440: Odyssey Thera (OT) 24-hour CHO-K1 Luciferase Assay for Agonist Androgen Response Element (ARE) (AID 2283379)
Summary of the method: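 Gain-of-signal reporter endpoint: cells (CHO-K1, hamster) are treated 24 h, luciferin/ATP reagent added, and luminescence compared with DMSO baseline.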

Measured: AC50

Estrogen receptor (Homo sapiens), sequence (P03372 whole entry, looked up): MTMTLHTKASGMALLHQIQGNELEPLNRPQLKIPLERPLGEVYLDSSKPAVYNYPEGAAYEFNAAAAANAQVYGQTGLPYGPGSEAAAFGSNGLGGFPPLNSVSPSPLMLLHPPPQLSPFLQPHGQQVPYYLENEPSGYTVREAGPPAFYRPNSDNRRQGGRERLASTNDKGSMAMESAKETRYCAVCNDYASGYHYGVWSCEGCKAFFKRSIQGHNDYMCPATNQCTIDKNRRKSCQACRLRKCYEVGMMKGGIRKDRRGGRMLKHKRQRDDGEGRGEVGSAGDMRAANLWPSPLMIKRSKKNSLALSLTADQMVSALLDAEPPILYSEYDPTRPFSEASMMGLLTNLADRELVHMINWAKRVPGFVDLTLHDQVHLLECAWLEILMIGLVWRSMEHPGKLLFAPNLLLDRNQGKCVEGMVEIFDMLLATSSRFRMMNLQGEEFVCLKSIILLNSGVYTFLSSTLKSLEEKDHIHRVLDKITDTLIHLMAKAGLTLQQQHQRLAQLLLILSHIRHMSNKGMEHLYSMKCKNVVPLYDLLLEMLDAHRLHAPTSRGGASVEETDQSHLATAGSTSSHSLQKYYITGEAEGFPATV
mouse Estrogen Receptor alpha (Era), Esr1 (gene 13982), sequence (P19785 whole entry, looked up): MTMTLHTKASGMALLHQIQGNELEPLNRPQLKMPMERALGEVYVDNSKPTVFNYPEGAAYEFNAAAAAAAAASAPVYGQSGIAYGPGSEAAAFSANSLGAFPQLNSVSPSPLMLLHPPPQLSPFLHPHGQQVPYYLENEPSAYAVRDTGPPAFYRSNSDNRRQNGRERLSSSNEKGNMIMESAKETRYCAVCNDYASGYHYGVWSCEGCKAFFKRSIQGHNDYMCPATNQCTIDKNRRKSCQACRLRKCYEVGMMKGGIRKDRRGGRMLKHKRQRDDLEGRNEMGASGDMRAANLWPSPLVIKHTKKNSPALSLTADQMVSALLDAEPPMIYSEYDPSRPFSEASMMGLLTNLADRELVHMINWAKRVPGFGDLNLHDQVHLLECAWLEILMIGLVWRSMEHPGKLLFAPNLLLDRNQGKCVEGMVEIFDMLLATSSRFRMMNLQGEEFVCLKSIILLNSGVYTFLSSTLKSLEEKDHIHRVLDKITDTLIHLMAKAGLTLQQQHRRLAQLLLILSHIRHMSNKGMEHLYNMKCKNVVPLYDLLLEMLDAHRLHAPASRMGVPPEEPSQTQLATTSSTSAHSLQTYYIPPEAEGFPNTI
human Dopamine Transporter (DAT), SLC6A3 (gene 6531), sequence (Q01959 whole entry, looked up): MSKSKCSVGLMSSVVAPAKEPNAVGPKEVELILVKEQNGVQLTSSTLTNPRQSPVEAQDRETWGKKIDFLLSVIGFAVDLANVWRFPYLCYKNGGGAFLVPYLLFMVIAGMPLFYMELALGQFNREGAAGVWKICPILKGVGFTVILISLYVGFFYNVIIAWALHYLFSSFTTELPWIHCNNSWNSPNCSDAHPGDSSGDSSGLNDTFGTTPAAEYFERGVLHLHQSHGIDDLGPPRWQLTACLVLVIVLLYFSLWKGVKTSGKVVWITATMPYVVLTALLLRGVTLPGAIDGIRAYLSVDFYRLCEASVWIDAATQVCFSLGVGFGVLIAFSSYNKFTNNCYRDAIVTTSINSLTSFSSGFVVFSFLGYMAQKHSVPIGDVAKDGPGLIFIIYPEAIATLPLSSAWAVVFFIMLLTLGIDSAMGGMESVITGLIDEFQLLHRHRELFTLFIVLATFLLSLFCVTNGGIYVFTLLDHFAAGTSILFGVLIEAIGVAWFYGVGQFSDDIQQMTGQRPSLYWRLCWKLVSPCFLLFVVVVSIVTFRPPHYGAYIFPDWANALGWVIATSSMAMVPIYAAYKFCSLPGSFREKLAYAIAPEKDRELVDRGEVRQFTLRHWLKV
Bile acid receptor (Homo sapiens), sequence (Q96RI1 whole entry, looked up): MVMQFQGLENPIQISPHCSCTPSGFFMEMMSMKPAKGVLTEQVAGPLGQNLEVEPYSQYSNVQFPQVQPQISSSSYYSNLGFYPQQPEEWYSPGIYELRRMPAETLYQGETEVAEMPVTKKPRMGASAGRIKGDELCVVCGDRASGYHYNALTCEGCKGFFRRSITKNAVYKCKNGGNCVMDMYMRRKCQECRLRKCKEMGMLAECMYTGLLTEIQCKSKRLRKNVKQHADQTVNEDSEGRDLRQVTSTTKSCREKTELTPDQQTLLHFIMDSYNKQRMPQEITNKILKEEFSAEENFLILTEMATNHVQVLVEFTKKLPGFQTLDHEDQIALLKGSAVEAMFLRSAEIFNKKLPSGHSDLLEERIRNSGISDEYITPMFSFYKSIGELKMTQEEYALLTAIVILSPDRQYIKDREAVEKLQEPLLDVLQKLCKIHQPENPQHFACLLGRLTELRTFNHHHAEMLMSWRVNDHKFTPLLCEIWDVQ
Peroxisome proliferator-activated receptor gamma (Homo sapiens), sequence (P37231 whole entry, looked up, the tested form may be a part): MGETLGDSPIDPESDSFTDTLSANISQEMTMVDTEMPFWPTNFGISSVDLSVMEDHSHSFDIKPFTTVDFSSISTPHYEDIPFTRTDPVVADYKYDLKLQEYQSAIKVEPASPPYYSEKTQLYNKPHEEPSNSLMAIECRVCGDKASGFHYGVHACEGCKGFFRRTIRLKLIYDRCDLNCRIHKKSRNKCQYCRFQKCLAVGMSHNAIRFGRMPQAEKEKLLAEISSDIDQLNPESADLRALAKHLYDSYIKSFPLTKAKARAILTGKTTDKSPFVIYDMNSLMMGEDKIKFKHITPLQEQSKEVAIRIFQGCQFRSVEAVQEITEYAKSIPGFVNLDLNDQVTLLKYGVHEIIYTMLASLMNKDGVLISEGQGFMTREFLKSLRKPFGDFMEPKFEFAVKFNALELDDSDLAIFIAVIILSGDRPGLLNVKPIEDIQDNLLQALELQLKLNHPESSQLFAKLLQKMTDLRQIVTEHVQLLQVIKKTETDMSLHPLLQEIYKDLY
Estrogen receptor beta (Homo sapiens), sequence (Q92731 whole entry, looked up, the tested form may be a part): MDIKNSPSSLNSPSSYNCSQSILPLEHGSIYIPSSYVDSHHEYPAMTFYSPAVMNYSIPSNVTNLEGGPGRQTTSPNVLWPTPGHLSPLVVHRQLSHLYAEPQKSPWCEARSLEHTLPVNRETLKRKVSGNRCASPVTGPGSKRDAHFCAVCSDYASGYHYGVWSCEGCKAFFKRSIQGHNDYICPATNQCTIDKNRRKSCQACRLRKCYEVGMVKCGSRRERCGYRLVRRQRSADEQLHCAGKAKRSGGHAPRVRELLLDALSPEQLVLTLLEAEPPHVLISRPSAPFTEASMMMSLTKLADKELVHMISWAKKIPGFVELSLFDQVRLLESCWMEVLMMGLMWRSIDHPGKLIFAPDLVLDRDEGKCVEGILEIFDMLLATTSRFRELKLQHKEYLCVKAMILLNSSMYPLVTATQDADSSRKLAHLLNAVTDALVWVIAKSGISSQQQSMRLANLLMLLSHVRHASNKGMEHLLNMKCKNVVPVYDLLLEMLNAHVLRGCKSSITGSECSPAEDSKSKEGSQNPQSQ
Retinoic acid receptor RXR-alpha (Homo sapiens), sequence (P19793 whole entry, looked up, the tested form may be a part): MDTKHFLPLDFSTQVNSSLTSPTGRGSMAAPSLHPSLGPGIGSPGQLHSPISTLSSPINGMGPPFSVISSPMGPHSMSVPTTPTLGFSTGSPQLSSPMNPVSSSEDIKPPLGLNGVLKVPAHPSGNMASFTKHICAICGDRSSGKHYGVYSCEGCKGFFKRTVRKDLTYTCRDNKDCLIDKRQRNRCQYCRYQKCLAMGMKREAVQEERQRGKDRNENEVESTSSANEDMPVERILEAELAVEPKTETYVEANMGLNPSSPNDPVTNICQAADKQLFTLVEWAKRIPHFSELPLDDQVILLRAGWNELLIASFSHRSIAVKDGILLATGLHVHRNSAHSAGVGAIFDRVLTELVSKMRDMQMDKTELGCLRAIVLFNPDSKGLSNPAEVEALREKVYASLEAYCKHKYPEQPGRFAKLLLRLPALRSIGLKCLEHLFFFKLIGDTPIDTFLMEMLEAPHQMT
human Norepinephrine Transporter (NET), SLC6A2 (gene 6530), sequence (P23975 whole entry, looked up): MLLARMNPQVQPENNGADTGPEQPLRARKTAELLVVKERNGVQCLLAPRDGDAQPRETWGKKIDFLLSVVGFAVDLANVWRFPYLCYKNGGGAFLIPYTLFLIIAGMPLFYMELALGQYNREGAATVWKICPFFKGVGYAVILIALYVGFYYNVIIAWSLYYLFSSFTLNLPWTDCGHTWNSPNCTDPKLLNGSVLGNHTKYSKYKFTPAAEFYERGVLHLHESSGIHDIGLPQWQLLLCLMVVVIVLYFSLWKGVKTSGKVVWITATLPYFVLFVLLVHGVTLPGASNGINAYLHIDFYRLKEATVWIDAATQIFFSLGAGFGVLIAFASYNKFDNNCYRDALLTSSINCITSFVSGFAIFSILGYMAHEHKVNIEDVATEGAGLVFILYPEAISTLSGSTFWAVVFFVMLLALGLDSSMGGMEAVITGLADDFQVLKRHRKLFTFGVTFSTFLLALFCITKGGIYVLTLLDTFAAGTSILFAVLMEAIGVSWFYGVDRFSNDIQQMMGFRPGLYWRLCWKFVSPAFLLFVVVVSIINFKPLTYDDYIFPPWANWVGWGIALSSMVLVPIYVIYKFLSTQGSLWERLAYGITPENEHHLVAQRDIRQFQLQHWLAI

O=C(O)c1cccc(C[C@@H]2COc3ccc(OCc4nc5cc(F)ccc5s4)cc3[C@@H]2O)c1
inactive: [1] | [2] | [3] | [4] | [5] | [6] | [7]

CC(C)CCCCCCOC(=O)C1CCCCC1C(=O)OCCCCCCC(C)C (centres undefined)
inactive: [2] | [3] | [4] | [5] | [8] | [6] | [7] | [9] | [10]

Nc1ccn([C@@H]2O[C@H](CO)[C@@H](O)[C@@H]2O)c(=O)n1
inactive: [2] | [4] | [8] | [11] | [6] | [7] | [10] | [12] | [13] | [14] | [15] | [16]
active: [5] 62.2 µM

CCn1nc(C)c2c1C(=O)NCC(c1ccc(O)cc1)=N2
active: [7] 21.4 µM | [14] 2.63 µM
inactive: [17] | [3] | [4] | [5] | [6] | [7] | [9] | [10] | [12] | [13] | [15] | [16]

c1ccc(C(O[C@@H]2CCCN(CCc3ccc4c(c3)OCO4)C2)c2ccccc2)cc1
inactive: [4] | [5] | [6] | [9] | [10]
active: [17] 0.063 µM | [1] 4.2 µM | [2] 25 µM | [3] 38.5 µM | [6] 89 µM | [7] 77.7 µM and 81.9 µM

OCc1ccccc1
inactive: [17] | [18] | [3] | [4] | [5] | [6] | [7] | [9] | [10]

Cc1nccn1-c1ccc(Sc2cccc(C3(C(N)=O)CCOCC3)c2)cc1
inactive: [5] | [6] | [7] | [9] | [10]
active: [17] 6.99 µM | [3] 31.9 µM | [4] 17.4 µM | [8] 4.07 µM | [11] 9.64 µM | [7] 50 µM
